Data as given in PubChem BioAssay.
Active and inactive are the calls of the source. Unless noted, the rule behind the calls is not given here.

Key:
[1] = system: Wnt5a (protein binding on small-molecule microarray); experiment: small molecules binding Wnt5a protein – biophysical, small-molecule microarray, 635/667 nm fluorescence, primary screen (AID 1142); conditions: 635 nm fluorescence, higher = more signal;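 note: fluorescence read at 667 nm with signal to noise per printed feature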
[2] = ATP-based viability of Huh7 replicon cells – cell-based, CellTiter-Glo luminescence, basal, 48 h, cytotoxicity control for HCV replication inhibitor project, primary screen (AID 1143); conditions: higher = more signal, called active from +8 up or from −8 down;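 note: Huh7 hepatoma cells carrying a hepatitis C replication reporter with no stimulus; test concentration not given here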
[3] = Pseudomonas biofilm growth suppression – PAO1 strain, BacTiter-Glo luminescence, LB-PBS, primary screen (AID 1144); conditions: P. aeruginosa PAO1 biofilm, 12 h, higher = more signal
[4] = basal CRE-LacZ reporter activity in PC12 – cell-based, unstimulated, primary screen (AID 1145); conditions: no forskolin, luminescence, 4.5 h, higher = more signal, called active from +8 up or from −8 down
[5] = forskolin-driven CRE-LacZ activity in PC12 – cell-based, CRE-LacZ reporter, forskolin-stimulated, primary screen (AID 1146); conditions: luminescence, 4.5 h, higher = more signal, called active from +8 up or from −8 down;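 note: PC12 cells with 6xCRE LacZ reporter stimulated by forskolin 10 µM; beta-galactosidase reporter signal reflecting CREB driven transcription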
[6] = biological target: Streptavidin (Streptomyces avidinii) (UniProt P22629); experiment: compounds binding control protein streptavidin – biophysical, small-molecule microarray, 635/667 nm fluorescence, artefact control for SMM compound annotation, primary screen (AID 1147); conditions: higher = more signal;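 note: signal reflects streptavidin binding to arrayed compounds as a control protein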
[7] = probe aInhba binding on compound microarray – biochemical, small-molecule microarray, 635/667 nm fluorescence, primary screen (AID 1148); conditions: higher = more signal;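 note: score merges 667nm spot fluorescence with signal-to-noise for antibody binding to printed compounds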
[8] = biological target: Torsin-1A (Homo sapiens) (UniProt O14656); experiment: TOR1A wild-type binding on microarray – cell lysate, small-molecule microarray, lysate, 635/667 nm, primary screen (AID 1149); conditions: COS7 hTOR1A-WT lysate, 635 nm fluorescence, higher = more signal
[9] = biological target: Torsin-1A (Homo sapiens) (UniProt O14656); experiment: torsin A mutant lysate binding on microarrays – cell lysate, small-molecule microarray, COS7 lysate, 635/667 nm fluorescence, primary screen (AID 1150); conditions: COS7 hTOR1A mutant lysate, 635 nm fluorescence, higher = more signal;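 note: score pools 667 nm emission and signal to noise measuring lysate protein binding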
[10] = system: Sonic hedgehog protein (Shh); experiment: Sonic hedgehog microarray binding compounds – biochemical, small-molecule microarray, 635/667 nm fluorescence, primary screen (AID 1151); conditions: 635 nm fluorescence, higher = more signal;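 note: Shh protein binding to compounds spotted on small-molecule microarray slides; score combines spot fluorescence intensity with signal-to-noise across triplicate slides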
[11] = optical density shifts of acrAB sulA E. coli – strain DRC41, OD650, 48 h, E. coli filamentation inducer project, primary screen (AID 1152); conditions: higher = more signal, called active from +8 up or from −8 down;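 note: E. coli MC1000 strain DRC41 lacking acrAB efflux pump and sulA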
[12] = probe aLefty1 binding on compound microarray – biochemical, small-molecule microarray, 635/667 nm fluorescence, primary screen (AID 1153); conditions: higher = more signal;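 note: score merges spot fluorescence with signal-to-noise ratio from the scanned slide images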
[13] = plasmodial surface anion channel blockers, osmotic lysis – cell-based, P. falciparum Indochina, OD700, 1 h, primary screen (AID 1154); conditions: P. falciparum Indochina infected RBC osmotic lysis, higher = more signal, called active from +8 up or from −8 down
[14] = plasmodial surface anion channel blockers, osmotic lysis – cell-based, P. falciparum Indochina, OD700, 2 h, primary screen (AID 1155);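 note: lysis reports solute entry through the parasite surface anion channel PSAC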; conditions: P. falciparum Indochina infected erythrocytes, higher = more signal, called active from +8 up or from −8 down
[15] = changes in parasitized red cell lysis, either direction – P. falciparum Indochina, OD700, 3 h, PSAC antagonist project, primary screen (AID 1156); conditions: P. falciparum-infected erythrocytes, osmotic lysis, higher = more signal, called active from +8 up or from −8 down
[16] = plasmodial surface anion channel blockers, osmotic lysis – cell-based, P. falciparum Indochina, OD700, 18 h, primary screen (AID 1157); conditions: P. falciparum Indochina infected erythrocytes, osmotic lysis OD700, 18 h; higher = more signal, called active from +8 up or from −8 down
[17] = S6 kinase pathway phospho-S6 level changes – cell-based, A549, cytoblot, luminescence, serum-stimulated, primary screen (AID 1158); conditions: 5 h, higher = more signal;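 note: serum-stimulated A549 lung adenocarcinoma cells; signal is phosphorylated S6 detected by cytoblot immunostaining with HRP secondary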
[18] = biological target: NADPH oxidase 2 (Homo sapiens) (UniProt P04839); experiment: compounds shifting NOX2 Amplex Red fluorescence – cell-based, HEK293-NOX2, PMA-stimulated, NOX inhibitor project, primary screen (AID 1159); conditions: 45 min, higher = more signal, called active from +8 up or from −8 down; note: test concentration not given here
[19] = biological target: NADPH oxidase 4 (Homo sapiens) (UniProt Q9NPH5); experiment: compounds shifting NOX4 Amplex Red fluorescence – cell-based, HEK293-NOX4, tetracycline-induced, NOX inhibitor project, primary screen (AID 1160); conditions: HEK293-NOX4, Amplex Red H2O2 fluorescence, 45 min; higher = more signal, called active from +8 up or from −8 down
[20] = biological target: NADPH oxidase 5 (Homo sapiens) (UniProt Q96PH1); experiment: compounds shifting NOX5 Amplex Red fluorescence – cell-based, HEK293-NOX5, NOX inhibitor project, primary screen (AID 1161); conditions: HEK293-NOX5, ionomycin, 45 min, higher = more signal
Sequence of NADPH oxidase 5 (Homo sapiens) (Q96PH1 whole entry, looked up): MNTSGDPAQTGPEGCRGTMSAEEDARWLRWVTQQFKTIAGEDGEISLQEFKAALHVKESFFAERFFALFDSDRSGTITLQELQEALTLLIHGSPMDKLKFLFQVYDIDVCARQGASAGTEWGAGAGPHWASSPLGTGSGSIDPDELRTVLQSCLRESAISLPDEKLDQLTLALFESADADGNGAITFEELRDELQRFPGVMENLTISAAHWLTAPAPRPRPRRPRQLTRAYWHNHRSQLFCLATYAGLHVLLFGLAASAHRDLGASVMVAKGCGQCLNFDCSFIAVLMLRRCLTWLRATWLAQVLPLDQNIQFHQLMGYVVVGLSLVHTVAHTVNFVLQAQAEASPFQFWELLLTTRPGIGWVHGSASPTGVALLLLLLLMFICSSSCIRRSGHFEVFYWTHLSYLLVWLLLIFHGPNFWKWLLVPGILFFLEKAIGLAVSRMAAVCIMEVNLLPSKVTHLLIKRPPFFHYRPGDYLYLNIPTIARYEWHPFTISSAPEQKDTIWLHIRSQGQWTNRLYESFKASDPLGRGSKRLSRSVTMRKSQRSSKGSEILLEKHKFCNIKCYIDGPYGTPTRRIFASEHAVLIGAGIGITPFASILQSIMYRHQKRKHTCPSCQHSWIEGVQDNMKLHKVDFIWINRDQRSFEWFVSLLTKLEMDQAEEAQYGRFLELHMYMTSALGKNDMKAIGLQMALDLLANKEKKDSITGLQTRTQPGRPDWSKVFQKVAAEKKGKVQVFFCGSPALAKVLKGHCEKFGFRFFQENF

Sequence of Streptavidin (Streptomyces avidinii) (P22629 whole entry, looked up): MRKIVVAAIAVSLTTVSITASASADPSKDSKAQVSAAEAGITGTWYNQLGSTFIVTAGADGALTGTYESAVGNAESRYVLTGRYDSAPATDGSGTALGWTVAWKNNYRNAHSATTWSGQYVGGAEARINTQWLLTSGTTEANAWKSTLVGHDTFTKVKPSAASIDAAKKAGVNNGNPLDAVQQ
Sequence of NADPH oxidase 4 (Homo sapiens) (Q9NPH5 whole entry, looked up): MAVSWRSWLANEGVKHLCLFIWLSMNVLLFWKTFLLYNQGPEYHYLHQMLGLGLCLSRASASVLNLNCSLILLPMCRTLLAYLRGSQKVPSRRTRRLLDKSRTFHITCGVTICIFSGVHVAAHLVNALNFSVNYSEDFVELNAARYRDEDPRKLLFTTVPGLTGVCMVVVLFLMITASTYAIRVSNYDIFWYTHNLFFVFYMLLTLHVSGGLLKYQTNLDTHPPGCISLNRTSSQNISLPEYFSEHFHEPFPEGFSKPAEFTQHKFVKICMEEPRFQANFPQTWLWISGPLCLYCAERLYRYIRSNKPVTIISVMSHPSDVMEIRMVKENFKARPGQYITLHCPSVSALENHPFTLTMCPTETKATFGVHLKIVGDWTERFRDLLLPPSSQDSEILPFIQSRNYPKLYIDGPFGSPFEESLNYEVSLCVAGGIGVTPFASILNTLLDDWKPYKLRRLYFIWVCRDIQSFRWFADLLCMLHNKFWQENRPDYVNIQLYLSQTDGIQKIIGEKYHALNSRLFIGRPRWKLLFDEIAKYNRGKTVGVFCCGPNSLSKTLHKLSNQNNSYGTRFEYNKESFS
Sequence of Torsin-1A (Homo sapiens) (O14656 whole entry, looked up): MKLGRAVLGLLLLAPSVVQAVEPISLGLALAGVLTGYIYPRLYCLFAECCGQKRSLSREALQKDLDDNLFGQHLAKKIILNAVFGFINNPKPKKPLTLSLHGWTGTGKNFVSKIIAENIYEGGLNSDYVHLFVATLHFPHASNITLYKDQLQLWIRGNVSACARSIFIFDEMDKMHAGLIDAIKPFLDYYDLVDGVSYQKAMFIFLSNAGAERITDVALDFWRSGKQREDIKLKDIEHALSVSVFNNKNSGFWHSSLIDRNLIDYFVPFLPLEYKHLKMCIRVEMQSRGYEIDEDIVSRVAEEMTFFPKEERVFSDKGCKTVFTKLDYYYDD
Sequence of NADPH oxidase 2 (Homo sapiens) (P04839 whole entry, looked up): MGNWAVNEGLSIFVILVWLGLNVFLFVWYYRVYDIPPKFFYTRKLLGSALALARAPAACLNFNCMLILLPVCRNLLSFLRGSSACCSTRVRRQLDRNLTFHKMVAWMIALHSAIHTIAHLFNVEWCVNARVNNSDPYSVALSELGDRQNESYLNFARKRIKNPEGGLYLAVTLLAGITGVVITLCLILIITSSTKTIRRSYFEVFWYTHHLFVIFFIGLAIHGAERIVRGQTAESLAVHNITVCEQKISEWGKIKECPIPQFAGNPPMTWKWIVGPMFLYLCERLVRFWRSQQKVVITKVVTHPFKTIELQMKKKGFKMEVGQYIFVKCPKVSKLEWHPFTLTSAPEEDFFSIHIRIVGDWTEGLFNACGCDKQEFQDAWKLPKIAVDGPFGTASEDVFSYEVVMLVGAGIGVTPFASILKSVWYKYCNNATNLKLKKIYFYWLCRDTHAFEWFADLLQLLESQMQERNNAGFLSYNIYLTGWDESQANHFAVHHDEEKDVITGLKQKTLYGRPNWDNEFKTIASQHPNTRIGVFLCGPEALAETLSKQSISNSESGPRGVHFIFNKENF

COc1ccc(NC(=O)O[C@H]2[C@@H]3OC(=O)[C@H](Cc4cccc(Br)c4)C/C=C/C[C@@H](Cc4cccc(Br)c4)C(=O)O[C@H]3[C@@H](OC)O[C@@H]2CO)cc1
composite z-score [1]: 0.232
z-score [2]: -0.878 (inactive)
z-score [3]: 0.388 (inactive)
z-score [4]: 0.753 (inactive)
z-score [5]: -0.686 (inactive)
composite z-score [6]: 0.328
composite z-score [7]: 0.318
composite z-score [8]: 0.344
composite z-score [9]: 1.34
composite z-score [10]: 0.597
z-score [11]: 0.446 (inactive)
composite z-score [12]: 0.358
z-score [13]: 0.469 (inactive)
z-score [14]: -0.173 (inactive)
z-score [15]: -0.284 (inactive)
z-score [16]: 0.434 (inactive)
z-score [17]: 0.353
z-score [18]: -1.73 (inactive)
z-score [19]: -1.21 (inactive)
z-score [20]: -1.64

O=C1O[C@H](c2ccccc2)[C@H](c2ccccc2)N2[C@H]1[C@@H](C(=O)Nc1nc3ccccc3s1)[C@]1(C(=O)Nc3ccc(C#CC4=CCCCC4)cc31)[C@H]2c1ccc(O)cc1
composite z-score [1]: 0.357
z-score [2]: -4.09 (inactive)
z-score [3]: -0.922 (inactive)
z-score [4]: -0.671 (inactive)
z-score [5]: 0.0225 (inactive)
composite z-score [6]: 1.24
composite z-score [7]: -0.103
composite z-score [8]: -0.253
composite z-score [9]: 0.335
composite z-score [10]: 1
z-score [11]: 2.68 (inactive)
composite z-score [12]: 0.122
z-score [13]: -0.559 (inactive)
z-score [14]: -0.0042 (inactive)
z-score [15]: -0.715 (inactive)
z-score [16]: 0.193 (inactive)
z-score [17]: 1.26
z-score [18]: 0.878 (inactive)
z-score [19]: 0.214 (inactive)
z-score [20]: 0.191

C=C[C@@H](OC)[C@H](OC(=O)Nc1ccc(OC)cc1)c1ccc(OC)c(O)c1
composite z-score [1]: -0.451
z-score [2]: -0.749 (inactive)
z-score [3]: -0.327 (inactive)
z-score [4]: 0.702 (inactive)
z-score [5]: 0.177 (inactive)
composite z-score [6]: -0.833
composite z-score [7]: -0.166
composite z-score [8]: -2.5
composite z-score [9]: -1.12
composite z-score [10]: 0.63
z-score [11]: 0.139 (inactive)
composite z-score [12]: -0.123
z-score [13]: 2.48 (inactive)
z-score [14]: 0.96 (inactive)
z-score [15]: 0.0081 (inactive)
z-score [16]: 0.45 (inactive)
z-score [17]: -0.0451
z-score [18]: -2.52 (inactive)
z-score [19]: -1.04 (inactive)
z-score [20]: -1.2

CC(C)C(=C=CC[C@H](O)c1cccc(OCCO)c1)CCO
composite z-score [1]: 0.299
z-score [2]: -1.25 (inactive)
z-score [3]: -0.461 (inactive)
z-score [4]: 6.6 (inactive)
z-score [5]: -0.253 (inactive)
composite z-score [6]: -0.669
composite z-score [7]: -0.224
composite z-score [8]: -0.513
composite z-score [9]: 0.15
composite z-score [10]: 0.688
z-score [11]: 1.09 (inactive)
composite z-score [12]: -0.116
z-score [13]: 1.77 (inactive)
z-score [14]: -1.04 (inactive)
z-score [15]: -1.42 (inactive)
z-score [16]: -1.95 (inactive)
z-score [17]: 0.28
z-score [18]: -0.24 (inactive)
z-score [19]: 0.17 (inactive)
z-score [20]: -1.29

COC(=O)[C@@]1(Cc2ccc(F)cc2)[C@H]2c3cc(C(=O)N(C)C)n(Cc4c(CO)[nH]cc(C)c4=O)c3C[C@H]2CN1C(=O)c1ccccc1
composite z-score [1]: 0.39
z-score [2]: -0.401 (inactive)
z-score [3]: -0.00694 (inactive)
z-score [4]: 0.39 (inactive)
z-score [5]: 1.15 (inactive)
composite z-score [6]: -0.0278
composite z-score [7]: 0.0212
composite z-score [8]: 0.475
composite z-score [9]: -0.134
composite z-score [10]: -0.462
z-score [11]: -1.35 (inactive)
composite z-score [12]: 0.0752
z-score [13]: 0.756 (inactive)
z-score [14]: 0.19 (inactive)
z-score [15]: 0.865 (inactive)
z-score [16]: 0.816 (inactive)
z-score [17]: -0.122
z-score [18]: 0.31 (inactive)
z-score [19]: -0.0408 (inactive)
z-score [20]: -3.5

CN1C(=O)[C@@]2(Cc3ccccc3)N=C(c3ccc(OCCCO)cc3)O[C@H]2c2ccccc21
composite z-score [1]: 0.634
z-score [2]: -4.44 (inactive)
z-score [3]: -0.458 (inactive)
z-score [4]: 1.04 (inactive)
z-score [5]: -1.67 (inactive)
composite z-score [6]: 0.0831
composite z-score [7]: 0.382
composite z-score [8]: 0.266
composite z-score [9]: -0.0779
composite z-score [10]: 1.45
z-score [11]: -0.0237 (inactive)
composite z-score [12]: 0.501
z-score [13]: 31.8 (active)
z-score [14]: 30.4 (active)
z-score [15]: 2.93 (inactive)
z-score [16]: 2.65 (inactive)
z-score [17]: 0.385
z-score [18]: -1.74 (inactive)
z-score [19]: 0.151 (inactive)
z-score [20]: -1.64

CC(=O)NCCCC[C@@H]1NC(=O)[C@@H]2C[C@H](C(=O)NCCCCCCN)[C@H](c3cccc(OCCO)c3)N2C1=O
composite z-score [1]: -0.147
z-score [2]: -0.0107 (inactive)
z-score [3]: 0.615 (inactive)
z-score [4]: -0.13 (inactive)
z-score [5]: -0.556 (inactive)
composite z-score [6]: 0.932
composite z-score [7]: -0.128
composite z-score [8]: 0.475
composite z-score [9]: 0.464
composite z-score [10]: -0.601
z-score [11]: -0.813 (inactive)
composite z-score [12]: 0.0455
z-score [13]: 9.65 (active)
z-score [14]: 0.503 (inactive)
z-score [15]: 0.819 (inactive)
z-score [16]: 0.351 (inactive)
z-score [17]: -0.42
z-score [18]: 0.892 (inactive)
z-score [19]: 0.353 (inactive)
z-score [20]: -0.568

Cc1ccc(S[C@]2(C(=O)NCc3ccccc3)CC(=O)N(Cc3cc(C(F)(F)F)cc(C(F)(F)F)c3)[C@@H]2c2ccc(CO)cc2I)cc1
composite z-score [1]: -0.309
z-score [2]: -1.24 (inactive)
z-score [3]: -0.314 (inactive)
z-score [4]: 0.479 (inactive)
z-score [5]: 0.279 (inactive)
composite z-score [6]: -0.649
composite z-score [7]: -0.0523
composite z-score [8]: -0.199
composite z-score [9]: -0.298
composite z-score [10]: -0.757
z-score [11]: 1.66 (inactive)
composite z-score [12]: 0.0903
z-score [13]: 3.13 (inactive)
z-score [14]: 0.769 (inactive)
z-score [15]: -0.0654 (inactive)
z-score [16]: 0.598 (inactive)
z-score [17]: 0.209
z-score [18]: 1.69 (inactive)
z-score [19]: -1.24 (inactive)
z-score [20]: 1.28
